High-throughput results: PubChem, The Scripps Research Institute Molecular Screening Center
Hits are enriched below; roughly 3.4% of the tested compounds scored in any of these assays.
PAFAH1B3 FP inh = PAFAH1B3 enzyme inhibitors, primary screen, biochemical, fluorescence polarization, human; recombinant PAFAH1B3, FP-rhodamine probe; Platelet-activating factor acetylhydrolase IB subunit alpha1 (Homo sapiens), Q15102; 340,000 tested, 0.28% active; inhibition, % at 3.39 µM;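 active means inhibition above the screen-wide average of all tested compounds plus 3 SD, cut at about 25% in these data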
pPAFAH FP inh = pPAFAH enzyme inhibitors, primary screen, biochemical, fluorescence polarization, human | Platelet-activating factor acetylhydrolase (Homo sapiens), Q13093 | recombinant pPAFAH, FP-rhodamine probe fluorescence polarization | inhibition, % at 3.39 µM | 330,000 tested, 1.5% active;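 active means inhibition above the mean inhibition across the screen plus 3 SD, cut at about 25% in these data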;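 further: inhibitors block binding of the rhodamine activity-based probe so polarization drops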
Target sequence (Q13093 whole entry, looked up): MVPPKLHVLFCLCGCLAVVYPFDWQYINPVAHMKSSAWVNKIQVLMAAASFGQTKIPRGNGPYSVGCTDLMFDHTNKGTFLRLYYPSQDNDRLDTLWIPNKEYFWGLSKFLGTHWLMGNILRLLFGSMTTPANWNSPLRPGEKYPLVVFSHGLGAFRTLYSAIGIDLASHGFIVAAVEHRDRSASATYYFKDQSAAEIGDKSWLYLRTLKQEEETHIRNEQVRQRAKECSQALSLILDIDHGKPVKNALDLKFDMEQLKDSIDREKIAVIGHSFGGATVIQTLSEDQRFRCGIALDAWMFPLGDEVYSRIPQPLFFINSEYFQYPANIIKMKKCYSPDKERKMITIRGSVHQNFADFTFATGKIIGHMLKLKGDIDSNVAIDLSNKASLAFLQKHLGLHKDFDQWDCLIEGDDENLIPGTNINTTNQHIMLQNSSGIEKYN
PAFAH1B2 inh = PAFAH1B2 enzyme inhibitors, primary screen, biochemical, fluorescence polarization, human; Platelet-activating factor acetylhydrolase IB subunit alpha2 (Homo sapiens), P68402; recombinant PAFAH1B2, FP-rhodamine activity probe; inhibition, % at 3.39 µM; 340,000 tested, 1.2% active;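 active means inhibition above the mean of all tested compounds plus 3 SD, cut at about 24% in these data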
Target sequence (P68402 whole entry, looked up): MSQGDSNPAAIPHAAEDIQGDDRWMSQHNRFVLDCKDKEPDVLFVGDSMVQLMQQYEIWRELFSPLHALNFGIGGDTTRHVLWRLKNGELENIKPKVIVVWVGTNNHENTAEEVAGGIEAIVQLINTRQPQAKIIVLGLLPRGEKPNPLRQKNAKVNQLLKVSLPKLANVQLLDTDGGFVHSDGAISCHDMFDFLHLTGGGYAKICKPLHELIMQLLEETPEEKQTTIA
PP5 primary = PP5 phosphatase inhibitors, primary screen, biochemical, fluorescence | Serine/threonine-protein phosphatase 5 (Homo sapiens), P53041 | purified PP5c, OMFP substrate fluorescence | inhibition, % at 6.7 µM | 320,000 tested, 0.18% active | AID 1987, 2009;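 active means inhibition above the campaign's mean inhibition across all tested compounds plus 3 SD, cut at about 9.5% in these data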
PP1 counter = PP1-alpha phosphatase inhibitors, primary screen, counter-screen for PP5 inhibitor project, biochemical, fluorescence, OMFP substrate, single point | Serine/threonine-protein phosphatase PP1-alpha catalytic subunit (Homo sapiens), P62136 | purified PP1alpha | inhibition, % at 6.7 µM | 320,000 tested, 0.9% active | AID 2235, 2010;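 active means inhibition above the mean inhibition of all tested compounds plus 3 SD, computed separately for each screening campaign, cut at about 15% in these data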
PAFAH2 inh = PAFAH2 enzyme inhibitors, primary screen, biochemical, fluorescence polarization, human. Platelet-activating factor acetylhydrolase 2, cytoplasmic (Homo sapiens), Q99487. recombinant PAFAH2, FP-rhodamine activity probe. inhibition, % at 3.39 µM. 340,000 tested, 0.99% active;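 active means inhibition above the mean over all tested compounds plus 3 SD, cut at about 30% in these data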;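 further: inhibitors block probe labeling of enzyme so polarization drops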
Large screens that a line does not name were inactive.

COc1ccc(-n2cc(CNC(C)c3ccncn3)c(-c3cccc(F)c3)n2)cc1 (stereo not drawn)	none
Cc1ccc(S(=O)(=O)N[C@@H](Cc2ccccc2)C(=O)CCl)cc1	PAFAH1B2 inh 24.4
CC1CCN(C(=O)COC(=O)c2cc3ccccc3oc2=O)CC1	none (no result: PP5 primary, PP1 counter)
Cc1ccc(C)c(Cn2nnc3c(=O)[nH]c(C(=O)NCC4CCCO4)nc32)c1 (stereo not drawn)	PAFAH1B2 inh 67.0
COc1ccc(NS(=O)(=O)c2cc(NC(=O)Cc3cccs3)ccc2C)cc1	none
O=C(O)c1[nH]c2ccccc2c1C(c1cc(Br)ccc1O)c1c(C(=O)O)[nH]c2ccccc12	PAFAH1B2 inh 94.4
C[C@H](CO)N1C[C@H](C)[C@@H](CN(C)S(=O)(=O)c2ccc(F)cc2)Oc2ccc(NS(=O)(=O)c3cccs3)cc2C1=O	none (no result: PP5 primary, PP1 counter)
CC(Sc1ccc(S(=O)(=O)N2CCN(C)CC2)cn1)C(=O)NC1(C#N)CCCCC1 (stereo not drawn)	PAFAH1B2 inh 30.8 (no result: pPAFAH FP inh, PP5 primary, PP1 counter)
CCOC(=O)c1cc(C#N)c(SCC(=O)O)[nH]c1=O	PAFAH1B3 FP inh 31.4, pPAFAH FP inh 31.8
Cc1ccc(O)c(N=Nc2ccc(S(=O)(=O)N3CCCC3)cc2)c1	none
O=C(COC(=O)c1cncc(Br)c1)NCc1ccccc1Cl	none
COC(=O)[C@H](Cc1ccccc1)NC(=O)NCc1ccc(C)cc1	none (no result: PAFAH1B3 FP inh, PAFAH1B2 inh, PAFAH2 inh)
CCn1c(CCn2ccnc2C)n[nH]c1=S	none
CCc1cccc(C)c1NC(=O)CCN1C(=O)NC(C)(C)C1=O	none
COc1ccccc1C(=O)Nc1nc(-c2ccc(S(=O)(=O)N3CCOCC3)cc2)cs1	none
COc1cc(C=C2C(=O)c3ccccc3C2=O)cc(OC)c1	none
CN(C)S(=O)(=O)c1ccc(C(=O)Nc2ccc3ncccc3c2)cc1	none
CO[C@H]1C=CO[C@@]2(C)Oc3c(C)c(O)c4c(O)c(c(C=NN5CCN(C)CC5)c(O)c4c3C2=O)NC(=O)C(C)=CC=C[C@H](C)[C@H](O)[C@@H](C)[C@@H](O)[C@@H](C)[C@H](OC(C)=O)[C@@H]1C	pPAFAH FP inh 31
Cc1cc(C)c2c(n1)sc1c(=O)n(Cc3ccc(F)cc3)cnc12	none
Nc1ccc(NC(=O)c2ccc(C(=O)Nc3ccc(N)cc3)cc2)cc1	PP1 counter 16.4
Nc1nc(SCc2nc3scc(-c4ccccc4)c3c(=O)[nH]2)n[nH]1	none
Cc1nonc1CN(C)C(=O)c1cc(COc2ccc(F)cc2Cl)on1	pPAFAH FP inh 26.1
CCOc1ccc(/C=C2/SC(=S)N(CCC(=O)Nc3ccc(C(=O)O)cc3)C2=O)cc1	none
CC(=O)C1CCC2C3CCC4=CC(=O)C=CC4(C)C3C(=O)CC12C (stereo not drawn)	none (no result: pPAFAH FP inh, PP5 primary, PP1 counter)
O=C(CCS(=O)(=O)c1cc2c(cc1Cl)NC(=O)CO2)NCc1ccc(F)cc1	none
CC(=O)Oc1cc(C(=O)OCC(=O)NC23CC4CC(CC(C4)C2)C3)cc(OC(C)=O)c1OC(C)=O	PAFAH1B2 inh 64.8, PAFAH2 inh 88.5 (no result: pPAFAH FP inh, PP5 primary, PP1 counter)
COc1ccc(OC)c(NC(=O)COC(=O)CNC(=O)c2ccc(OC)c(OC)c2)c1	none
Cn1cc([N+](=O)[O-])c(C(=O)Nc2ccn(C34CC5CC(CC(C5)C3)C4)n2)n1	PAFAH1B2 inh 25.3
CCC(OC(=O)c1nsc(Cl)c1Cl)C(=O)NCCc1ccccc1 (stereo not drawn)	pPAFAH FP inh 25
CCN(CC)S(=O)(=O)c1ccc(C)c(NC(=O)COC(=O)CCC(=O)c2cccs2)c1	none
CCOCCCNC(=O)C1CCN(S(=O)(=O)CC)CC1	none
Nc1c(-c2cccc(Cl)c2)cnn1-c1ccccc1	none
COc1ccc(Nc2ncnc3sc(-c4ccccc4)cc23)cc1OC	PAFAH1B3 FP inh 31.9, pPAFAH FP inh 31.8
Cc1sc(-n2c(C)cc(/C=C3\SC(=S)NC3=O)c2C)c(C#N)c1C	pPAFAH FP inh 31.1
O=C(C1CCN(S(=O)(=O)c2cccc3nsnc23)CC1)N1CC=C(c2ccccc2)CC1	none
Cc1nn(C)c(C(=O)N2CCc3ccccc32)c1Cl	none
NC(=O)c1ccc(NC(=O)CCC(=O)c2cccs2)cc1	none
CCCN(CCC)c1nc(-c2ccccn2)nc2ccccc12	none (no result: pPAFAH FP inh, PP5 primary, PP1 counter)
CCN1C(=O)/C(=C2/Sc3ccc(OC)cc3N2C)SC1=Nc1ccc(OC)cc1	none
O=C(NC(C(=O)N/N=C/c1cccc2ccccc12)c1n[nH]c(=O)c2ccccc12)c1ccccc1 (stereo not drawn)	none
O=[N+]([O-])c1ccccc1Oc1cnc2ccccc2n1	none
C/C(=N/Nc1ccnc2cc(Cl)ccc12)c1ccc(N)cc1	PP1 counter 16.9
CCc1ccc(C(=O)NNC(=O)C2CC(=O)N(c3ccc4c(c3)OCCO4)C2)cc1 (stereo not drawn)	none
COc1ccc(OC)c(C2Nc3c(Cl)ccc(C(=O)O)c3C3C=CCC32)c1 (stereo not drawn)	pPAFAH FP inh 24.6
CC(=O)N1c2ccccc2C(C)(c2ccccc2)CC1(C)C (stereo not drawn)	none
CCOC(=O)c1sc(N(Cc2ccccc2)C(=O)COC(=O)c2ccccc2O)nc1C	PAFAH1B2 inh 41.7
Oc1ccc(C2=Nn3c(nnc3-c3ccco3)SC2)cc1O	PAFAH1B3 FP inh 50.0, pPAFAH FP inh 31.5, PAFAH1B2 inh 28.6, PAFAH2 inh 49.3
O=C(Nc1ccc(N2CCN(Cc3ccccc3)CC2)cc1)c1ccccc1[N+](=O)[O-]	none
CN1CCO/C1=C(\C(Cl)=C(Cl)Cl)[N+](=O)[O-]	none
COCC(=O)NNC(=O)Cc1ccc(Cl)cc1	none
COc1ccc(OC)c(N2Cc3ccccc3C2)c1	none
O=c1cc[nH]c2c(Cl)cccc12	none
CCn1c(SCC(=O)N/N=C/c2ccc(C)s2)nc2ccccc21	none
O=C(O)c1ccccc1NS(=O)(=O)c1ccc(NNC(=S)Nc2ccc(OC(F)F)cc2)c([N+](=O)[O-])c1	PAFAH1B3 FP inh 55.6, PAFAH1B2 inh 59.8, PAFAH2 inh 70.1 (no result: pPAFAH FP inh, PP5 primary, PP1 counter)
Cc1ccc(C(=O)CSC2=C(C#N)C(c3ccco3)CC(=O)N2)c(C)c1 (stereo not drawn)	pPAFAH FP inh 28
CCCCOc1ccc(C(=O)OCC(=O)NC2CCCC2)cc1	pPAFAH FP inh 25, PAFAH2 inh 85
O=C(Cc1ccsc1)NNC(=O)c1ccccc1O	none
O=S1(=O)Nc2c(ccc3cccnc23)-c2ccccc21	pPAFAH FP inh 27
CC(C)(C)OC(=O)NCCCC[C@H](NC(=O)c1[nH]cnc1C(=O)Nc1ccc(CNC(=O)OC(C)(C)C)cc1)C(=O)OC(C)(C)C	PP1 counter 17 (no result: PAFAH1B3 FP inh, PAFAH1B2 inh, PAFAH2 inh)
Cc1ccc(C)c(NC(=O)NCc2ccccn2)c1	none
Cc1oc2ccc(OCc3ccc(F)cc3)cc2c1C(=O)O	PAFAH1B2 inh 24.5
COC(=O)CCC(=O)OC1(C)C(=O)C=C2C=C(C3CC3)N(Cc3ccco3)C=C2C1=O (stereo not drawn)	none
Cc1ccc(NC(=S)NNc2ccc([N+](=O)[O-])cc2S(=O)(=O)Nc2ccccc2C(=O)O)cc1C	pPAFAH FP inh 29.0, PAFAH1B2 inh 25.1, PP1 counter 16.7, PAFAH2 inh 38.4
CC(=O)C1=C(C)NC(SCC(=O)c2ccc(Cl)cc2Cl)=C(C#N)C1c1ccco1 (stereo not drawn)	pPAFAH FP inh 28
CCOC(=O)c1ccc(N2C(=O)[C@@H](c3ccccc3)[C@H]2c2ccccc2)cc1	none
